Test results as given in the supplement of paper PMC3342239.
Structures can show the parent of a compound that is named as a salt.

test system: Saccharomyces cerevisiae; experiment: fraction of cells in G1 phase (DNA content, flow cytometry); higher = more cells with unreplicated DNA (G1 delay); conditions: temperature: 30 C; YPD; JTY2953 pdr5 snq2 (sensitized); drug added to: cultures diluted from stationary phase; 6-7 h
Procedure, shortened: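 Yeast (S. cerevisiae) in YPD at 30°C was treated with library drugs, and cells were then fixed in ethanol, stained with SYTOX Green and counted by flow cytometry over 10,000 events. Sensitized JTY2953 diluted 1∶200 from an overnight culture got a final 20 µg/ml and was fixed 6–7 h later; other runs dosed dividing JTY2953 (fixed at 6 h) or BY4741 (fixed at 4.33 h). G1 fraction means the Dean-Jett-Fox G1 peak area relative to the G1 and G2/M areas together.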

Row | SMILES | fraction of cells in G1 phase
1 | CC(=O)O[C@]1(C(C)=O)CC[C@H]2[C@@H]3C=C(C)C4=CC(=O)CC[C@]4(C)[C@H]3CC[C@@]21C [Megestrol acetate] (52.0129 µM) | 0.575
2 | C[C@H]1C[C@@H]2[C@H]([C@@H](O)C[C@@]3(C)[C@H]2CC[C@]3(O)C(=O)CO)[C@@]2(C)C=CC(=O)C=C12 [Methylprednisolone] (53.4072 µM) | 0.481
3 | O=C1NC(=O)C(c2ccccc2)(c2ccccc2)N1 [Phenytoin] (79.2785 µM) | 0.535
4 | COC(=O)Nc1nc2cc([S+]([O-])c3ccccc3)ccc2[nH]1 (configuration not stated) [Oxfendazole] (63.421 µM) | 0.536
5 | C[C@@H](O)[C@@H]1NC(=O)[C@H](CCCCN)NC(=O)[C@@H](Cc2c[nH]c3ccccc23)NC(=O)[C@H](Cc2ccccc2)NC(=O)[C@@H](NC(=O)[C@H](N)Cc2ccccc2)CSSC[C@@H](C(=O)N[C@H](CO)[C@@H](C)O)NC1=O [Octreotide] (19.6221 µM) | 0.478
6 | Cn1c(NCCN(CCO)CCCc2ccc([N+](=O)[O-])cc2)cc(=O)n(C)c1=O [Nifekalant HCl] (49.327 µM) | 0.479
7 | O=P(O)(O)C(Cl)(Cl)P(=O)(O)O [Clodronate disodium] (81.6683 µM) | 0.505
8 | CC(C)NNC(=O)c1ccncc1 [Iproniazid] (111.593 µM) | 0.47
9 | CC(=O)Nc1ccc(OCC(O)CNC(C)C)cc1 (configuration not stated) [Practolol] (75.0911 µM) | 0.506
10 | CC(=O)OCC(CCn1cnc2cnc(N)nc21)COC(C)=O [Famciclovir] (62.2396 µM) | 0.505
11 | c1ccc2c(CC3=NCCN3)cccc2c1 [Naphazoline HCl] (95.1108 µM) | 0.456
12 | C[C@H]1C[C@H]2[C@@H]3CCC4=CC(=O)C=C[C@]4(C)[C@@]3(F)[C@@H](O)C[C@]2(C)[C@@]1(O)C(=O)CO [Betamethasone] (39.6353 µM) | 0.508
13 | C#C[C@]1(O)CC[C@H]2[C@@H]3CCC4=CC(=O)CC[C@@H]4[C@H]3CC[C@@]21C [Norethindrone] (67.0176 µM) | 0.552
14 | CC(C)Cn1cnc2c(N)nc3ccccc3c21 [Imiquimod] (83.2257 µM) | 0.484
15 | COc1cc2c(cc1OC)-c1c/c(=N\c3c(C)cc(C)cc3C)n(C)c(=O)n1CC2 [Trequinsin HCl] (45.2489 µM) | 0.425
16 | NC(=O)N1c2ccccc2C=Cc2ccccc21 [Carbamazepine] (84.6469 µM) | 0.483
17 | CCN1CCN(C(=O)N[C@@H](C(=O)N[C@@H]2C(=O)N3C(C(=O)O)=C(CSc4nnnn4C)CS[C@H]23)c2ccc(O)cc2)C(=O)C1=O [Cefoperazone acid] (30.9752 µM) | 0.487
18 | N=C(N)NC(=O)c1nc(Cl)c(N)nc1N [Amiloride] (75.1597 µM) | 0.516
19 | Nc1ccc(S(=O)(=O)Nc2ncccn2)cc1 [Sulfadiazine] (79.9102 µM) | 0.521

Row | SMILES | fraction of cells in G1 phase
20 | CC1=C(CC(=O)O)c2cc(F)ccc2/C1=C\c1ccc([S+](C)[O-])cc1 (configuration not stated) [Sulindac] (56.1137 µM) | 0.521
21 | CC(C)NCC(O)c1ccc(O)c(O)c1 (racemic) [Isoproterenol HCl (rac)] (94.6687 µM) | 0.447
22 | CCCCC[C@H](O)/C=C/[C@H]1[C@H](O)CC(=O)[C@@H]1CCCCCCC(=O)O [Alprostadil] (56.4189 µM) | 0.447
23 | O=C(c1ccc(F)cc1)C1CCN(CCn2c(=O)[nH]c3ccccc3c2=O)CC1 [Ketanserin tartrate] (50.5769 µM) | 0.475
24 | O=P(O)(O)C(O)(Cc1cccnc1)P(=O)(O)O [Risedronic acid] (70.6425 µM) | 0.463
25 | CC(=O)O[C@H]1C[C@@H]2CC[C@@H]3[C@H](CC[C@@]4(C)[C@H]3C[C@H]([N+]3(C)CCCCC3)[C@@H]4OC(C)=O)[C@@]2(C)C[C@@H]1N1CCCCC1 [Vecuronium Br] (35.8523 µM) | 0.478
26 | CC(C)C[C@H](NC(=O)[C@@H](COC(C)(C)C)NC(=O)[C@H](Cc1ccc(O)cc1)NC(=O)[C@H](CO)NC(=O)[C@H](Cc1c[nH]c2ccccc12)NC(=O)[C@H](Cc1cnc[nH]1)NC(=O)[C@@H]1CCC(=O)N1)C(=O)N[C@@H](CCCNC(=N)N)C(=O)N1CCC[C@H]1C(=O)NNC(N)=O [Goserelin acetate] (15.755 µM) | 0.485
27 | CCCCC[C@H](O)/C=C/[C@@H]1[C@@H](C/C=C\CCCC(=O)O)[C@@H](O)C[C@H]1O [Dinoprost] (56.4189 µM) | 0.523
28 | CCn1cc(C(=O)O)c(=O)c2cc(F)c(N3CCNC(C)C3)c(F)c21 (configuration not stated) [Lomefloxacin HCl] (56.9223 µM) | 0.489
29 | O=S(=O)(c1cccc2cnccc12)N1CCCNCC1 (54.8998 µM) | 0.529
30 | CCOC(=O)C1=C[C@@H](OC(CC)CC)[C@H](NC(C)=O)[C@@H](N)C1 [Oseltamivir] (64.0179 µM) | 0.472
31 | CC(C)(O)c1ccccc1CC[C@@H](SCC1(CC(=O)O)CC1)c1cccc(/C=C/c2ccc3ccc(Cl)cc3n2)c1 [Montelukast] (34.1181 µM) | 0.532
32 | COc1ccccc1N1CCN(CC(O)COc2cccc3ccccc23)CC1 (configuration not stated) [Naftopidil 2HCl] (50.9551 µM) | 0.564
33 | C[C@H]1COc2c(C3(N)CC3)c(F)cc3c(=O)c(C(=O)O)cn1c23 [Pazufloxacin] (62.8324 µM) | 0.474
34 | O=C1CCC(N2C(=O)c3ccccc3C2=O)C(=O)N1 (configuration not stated) [Thalidomide] (77.4486 µM) | 0.464
35 | CC(C)C[C@H](NC(=O)[C@H](Cc1ccccc1)NC(=O)c1cnccn1)B(O)O [Bortezomib] (52.0499 µM) | 0.4
36 | Nc1ccc(O)c(C(=O)O)c1 [5-aminosalicylic acid] (130.601 µM) | 0.48
37 | O=C(NCCNCC(O)COc1ccc(O)cc1)N1CCOCC1 (configuration not stated) [Xamoterol hemifumarate] (58.9284 µM) | 0.518
